From PubChem BioAssay AID1209 (Sanford-Burnham Center for Chemical Genomics, 2008)
Several values for one entry are separate records, joined by “and”; a condition that tells them apart may be missing. Equal entries are not always repeated. About 810 (0.43%) of roughly 190,000 compounds were called active. Cut-off read from the data, not from the text of the source: active = inhibition above about 50%; inactive = the rest. This excerpt belongs to a sample that is enriched for actives.

Target: Mannose-6-phosphate isomerase (Homo sapiens) (UniProt P34949)
Assay: inhibitors of human PMI, primary screen, biochemical, fluorescence intensity, coupled assay (AID 1209);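 note: plate controls were DMSO vehicle for no effect and wells lacking substrate for full effect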
Conditions: purified PMI enzyme, at 20 µM, stronger effect = higher value

Sequence of Mannose-6-phosphate isomerase (Homo sapiens) (P34949 whole entry, looked up): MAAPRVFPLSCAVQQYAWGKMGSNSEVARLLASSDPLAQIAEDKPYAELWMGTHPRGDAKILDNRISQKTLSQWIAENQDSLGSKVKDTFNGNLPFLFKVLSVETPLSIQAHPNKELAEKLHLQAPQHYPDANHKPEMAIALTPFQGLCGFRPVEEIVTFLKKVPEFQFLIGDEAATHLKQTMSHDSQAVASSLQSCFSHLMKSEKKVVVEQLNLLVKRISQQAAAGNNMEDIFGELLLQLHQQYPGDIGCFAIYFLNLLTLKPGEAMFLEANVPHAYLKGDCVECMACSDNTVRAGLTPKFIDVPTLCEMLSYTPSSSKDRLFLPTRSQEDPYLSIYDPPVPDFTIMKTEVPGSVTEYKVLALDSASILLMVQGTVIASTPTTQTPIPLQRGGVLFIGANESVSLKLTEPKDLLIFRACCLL

SMILES	inhibition
COc1ccccc1CNC(=O)c1cc2c(s1)CS(=O)(=O)C2	2.6% (inactive)
CCOC(=O)c1c(C)oc2c1c(C=NCc1ccccn1)c(O)c1ccccc12	62.5% (active)
CC(=O)Nc1ccc(Nc2cc(N3CCOCC3)c3nonc3c2[N+](=O)[O-])cc1	-2.7% (inactive)
COC(=O)c1ccc2c(c1)C(C)(C)C(/C=C/c1ccc(O)cc1)=[N+]2C	72% (active)
CCCC(=O)Nc1ccc(C(=O)Nc2ccc([N+](=O)[O-])cc2OC)cc1	-20.7% (inactive)
O=C(Nc1ncccn1)c1ccc(C(F)(F)F)cc1	4% (inactive)
CCCn1c(NCc2ccccc2NS(=O)(=O)c2ccc(C)cc2)nc2ccccc21	27.9% (inactive)
COc1cc(C(=O)N/N=C/c2ccc(OC)c(CN3CCN(c4ccc(F)cc4)CC3)c2)ccc1O	22.3% (inactive)
NC(=O)C1CCN(C(=S)c2ccc(-c3ccc(Br)cc3)o2)CC1	-10% (inactive)
CN(C(=O)CS(=O)(=O)c1cn(CC(=O)N2CCOCC2)c2ccccc12)c1ccccc1	-4.3% (inactive)
O=C1NC(=S)S/C1=C\c1ccc(SCc2ccccc2)o1	80.4% (active)
CCN(CC)C(=O)C1=C(C)NC(=S)NC1c1cccs1 (stereo not given)	-9% (inactive)
Cc1ccc(-c2nnc(N3CCN(c4ccccn4)CC3)c3ccccc23)cc1	10.5% (inactive)
O=C(O)/C=C/c1ccc(O)c(O)c1	56.4% (active)
COC(=O)c1c(-c2ccccc2)csc1NC(=O)C1CC=CCC1C(=O)O (stereo not given)	-6.8% (inactive)
COc1ccccc1CNc1ccc(N2CCCCC2)cc1	67.3% (active)
O=[N+]([O-])c1cccc(N=Cc2sc3ccccc3c2O)c1	13.3% (inactive)
C=CCn1c(Cc2cccs2)nnc1SCC(=O)Nc1ccc(OC)c(OC)c1	5.9% (inactive)
CCOC(=O)Cn1nc(C)c([N+](=O)[O-])c1C	-27.5% (inactive)
Cc1c(Nc2cc(N3CCCC(C)C3)c3nonc3c2[N+](=O)[O-])c(=O)n(-c2ccccc2)n1C (stereo not given)	45.8% (inactive)
O=C(NNC(=O)C1CCCN(S(=O)(=O)c2cccc(F)c2)C1)C1CC1 (stereo not given)	6.8% (inactive)
COc1c(C(O)CC(C)C)ccc2c1C(=O)OCc1cc(C)cc(O)c1O2 (stereo not given)	23.7% (inactive)
O=C1CCC([N+](=O)[O-])C(c2cccc(Cl)c2Cl)N1 (stereo not given)	-4.8% (inactive)
Cc1nc2ccc(NC(=O)c3cc(S(=O)(=O)N4CCOCC4)ccc3C)cc2s1	9.8% (inactive)

SMILES	inhibition
CC1(C)C(=O)OC(c2cccn2-c2ccc([N+](=O)[O-])cc2)C2(CCCCC2)C1=O (stereo not given)	6.1% (inactive)
Cc1ccc(Cn2c(C(=O)O)cc3sccc32)cc1	-7.2% (inactive)
Cc1sc(NC(=S)Nc2ccc(F)cc2)c(C(N)=O)c1C	51.8% (active)
CCOc1ccccc1C(=O)Nc1cc(Cl)ccc1O	14.5% (inactive)
O=C(O)c1cc(-c2ccc(/C=C3/SC(=S)N(Cc4ccccc4)C3=O)o2)ccc1Cl	-29.3% (inactive)
CC(C)Oc1ccc2c(=O)c(-c3ccccc3)coc2c1	0.6% (inactive) and 7.3% (inactive)
O=C(N/N=C/c1ccc(N2CCOCC2)o1)c1cccc(C(F)(F)F)c1	-5.7% (inactive)
O=C(COc1ccccc1-c1ccccc1)N/N=C/c1ccc2ccccc2c1	8.9% (inactive)
CCOC(=O)C1CCN(Cc2ccc(OC)c(C)c2OC)CC1	-4.3% (inactive)
CCn1c(N)c(C(=O)N2CCOCC2)sc1=S	8.6% (inactive)
COc1cc(C(=O)NCc2ccccc2)cc(Br)c1OC	1.2% (inactive)
CO[C@H]1C=CO[C@@]2(C)Oc3c(C)c(O)c4c(O)c(c(C=NN5CCN(C6CCCC6)CC5)c(O)c4c3C2=O)NC(=O)C(C)=CC=C[C@H](C)[C@H](O)[C@@H](C)[C@@H](O)[C@@H](C)[C@H](OC(C)=O)[C@@H]1C	50.8% (active)
CCC(C)(C)n1nnnc1C(c1ccc(O)cc1)N1CCc2ccccc2C1 (stereo not given)	12.2% (inactive)
Cc1cccc(Oc2c([N+](=O)[O-])c(=O)n(C)c3ccccc23)c1	76% (active)
Cc1ccc([N+](=O)[O-])cc1-c1[nH]c(-c2ccc(O)c(O)c2)nc1-c1ccccc1	51.7% (active)
NC(=O)CNc1n[nH]c(=S)[nH]c1=O	-27.7% (inactive)
COCCNC(=O)C(c1cccs1)N(C(=O)Cn1nnc2ccccc21)c1cccc(C)c1 (stereo not given)	5.9% (inactive)
O=C(CCc1ccccc1)Nc1cccc(NC(=O)CCc2ccccc2)c1	13.7% (inactive)
CCN1/C(=C/c2ccc3ccccc3[n+]2CC)C=Cc2ccccc21	15.5% (inactive)
NC(=O)c1cc2cc(Cc3ccccc3Cl)ccc2oc1=O	-1.2% (inactive)
COc1ccc(C2CC(c3ccccc3)=NN2C(=S)Nc2ccccc2)cc1 (stereo not given)	9.4% (inactive)
Cc1ccc(Cl)cc1N1CCN(C(=O)CN2C(=O)c3cccc4cccc2c34)CC1	12.6% (inactive)
CCN(CC1COc2ccccc2O1)C(=S)Nc1ccccc1 (stereo not given)	11.9% (inactive)
O=C(CSc1ncnc2c1oc1ccccc12)OCc1ccccc1	22.9% (inactive)

SMILES	inhibition
COCCCn1c(=NC(=O)c2ccc3c(c2)OCO3)c(C#N)cc2c(=O)n3cccc(C)c3nc21	1.8% (inactive)
COc1ccc(C(=O)NCC(=O)OCC(=O)N2CC(C)CC(C)C2)cc1 (stereo not given)	8.6% (inactive)
Cc1ccc(S(=O)(=O)c2ccc(C)cc2)cc1	-0.6% (inactive)
O=[N+]([O-])c1ccc2c(c1Nc1ccccc1)=NC1(CCCCC1)N=2	46.2% (inactive)
CCOC(=O)N1CCN(CCC(=O)c2ccc(Cl)cc2)CC1	57.4% (active)
c1ccc2c(c1)[nH]c1c(N3CCOCC3)ncnc12	7.2% (inactive)
N#CC1=C2SCN(Cc3ccco3)CN2C(=O)CC1c1cccc2ccccc12 (stereo not given)	55% (active)
COc1ccc2c(c1)-c1nc(/N=C/c3c(O)ccc4ccccc34)sc1CC2	77.9% (active)
COC(=O)C(N)Cc1ccc(O)cc1 (stereo not given)	-4.5% (inactive)
O=C1C[C@@H](c2ccc(O)cc2)Oc2cc(O)cc(O)c21	10.6% (inactive)
O=[N+]([O-])c1cc(-c2cnc3ccccc3n2)ccc1Oc1ccc(Cl)cc1	5.9% (inactive)
CC(c1nc2ccccc2o1)N1C(=O)c2ccccc2C1=O (stereo not given)	66.9% (active)
O=C(CSc1ncnc2ccccc12)c1ccc2c(c1)OCCO2	9.1% (inactive)
Cc1ccccc1NC(=O)N1CCC(C(=O)c2ccc(F)cc2)CC1	-0.8% (inactive)
C=C(C)CNC(=S)Nc1cccc2cnccc12	14.2% (inactive)
Cn1cccc1C(=O)NC(=O)COC(=O)c1ccccc1O	9.4% (inactive)
CC(C)Nc1nc(NC(C)C)nc(N(C)C#N)n1	3.3% (inactive)
CCn1ncc(C2=NOC(C(=O)Nc3cccc(O)c3)C2)c1C (stereo not given)	-18.7% (inactive)
C=CCn1c(SCC(=O)c2cccs2)nnc1-c1cccc(OC)c1	11.5% (inactive)
CN(Cc1cccnc1)Cc1cn(C)nc1-c1ccc(Oc2ccccc2)cc1	50.7% (active)
NC1=NC(=Nc2ccc(Cl)cc2)c2ccccc21	-3.6% (inactive)
S=C(Nc1ccccc1)N1CCN(C(=S)c2ccccc2)CC1	13.6% (inactive)
